Screening data deposited in PubChem by National Center for Advancing Translational Sciences (NCATS).
An excerpt weighted towards active compounds, which were near 2.2% of everything screened.
rTrxR1 inhibitor – rat TrxR1 inhibition; O89049; recombinant rTrxR1, NADPH fluorescence consumption, selenite substrate; Potency, µM (doses to about 114 µM), for inactives: at the top dose activity change, negative = inhibition, hits mostly inhibitors; actives 1% (n = 390,000); also: potency is read from the fitted curve at half-maximal effect; % is scaled to controls: 0 for no effect and ±100 for the full control effect; nearly all actives have a fitted effect of over 65% in size
Target sequence (O89049 whole entry, looked up): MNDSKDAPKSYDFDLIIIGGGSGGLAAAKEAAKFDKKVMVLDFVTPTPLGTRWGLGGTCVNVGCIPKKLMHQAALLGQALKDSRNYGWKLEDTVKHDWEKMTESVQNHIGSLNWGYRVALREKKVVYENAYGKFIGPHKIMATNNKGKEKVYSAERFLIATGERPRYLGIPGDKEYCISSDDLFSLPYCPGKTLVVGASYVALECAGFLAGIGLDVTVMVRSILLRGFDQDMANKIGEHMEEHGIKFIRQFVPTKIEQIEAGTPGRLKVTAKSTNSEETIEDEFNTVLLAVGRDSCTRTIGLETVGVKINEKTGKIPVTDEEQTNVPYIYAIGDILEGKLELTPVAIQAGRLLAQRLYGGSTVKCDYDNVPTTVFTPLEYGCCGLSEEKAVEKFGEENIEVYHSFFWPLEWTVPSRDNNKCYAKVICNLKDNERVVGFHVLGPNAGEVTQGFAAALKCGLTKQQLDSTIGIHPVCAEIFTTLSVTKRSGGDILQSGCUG
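Rat TrxR1 (90 nM in the dispensed reagent) was pre-reduced with 400 uM NADPH for 5 min at room temperature, then incubated with compound for 15 min. After 400 uM selenite was added, NADPH fluorescence (Ex 340/Em 450 nm) was followed for 8 min.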
IDH1 R132H inh – human IDH1 R132H inhibition; IDH1-R132H enzyme, NADPH consumption, diaphorase/resazurin fluorescence; Potency, µM (series often up to 76.6 µM), inactives show at the top dose activity change, negative = inhibition, actives largely listed as inhibitors; actives 0.093% (n = 390,000); AID 602179; also: potency is read from the fitted curve at half-maximal effect; % is scaled to controls: 0 for no effect and ±100 for the full control effect; nearly all actives have a fitted effect of over 65% in size
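IDH1-R132H (0.5 ug/mL) preincubated 30 min with compound, then NADPH (0.016 mM) and alpha-KG (2 mM) added; 80 min at RT, pH 7.5. Remaining NADPH coupled via diaphorase/resazurin to fluorescence (540/590 nm); concentration-response curves normalized to no-enzyme control.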
TrxR1 substrate – rat thioredoxin reductase 1 substrate activity; actives 0.01% (n = 390,000); purified TrxR1 substrate turnover, NADPH consumption readout; Potency, µM (series often up to 114 µM), for the others: at the highest dose activity change, negative = substrate turnover; AID 588456; O89049; also: potency is read from the fitted curve at half-maximal effect; % is scaled to controls: 0 for no effect and ±100 for the full control effect; nearly all actives have a fitted effect of over 50% in size
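Rat TrxR1, dispensed at 90 nM, was prereduced with 400 uM NADPH (final) for 5 min at ~22 deg C, then incubated with compound 15 min before 400 uM selenite. A first-read NADPH fluorescence drop versus no-compound background flagged substrates.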
IL2 activator – IL-2 activation | AID 652025 | IL-2 activation reporter assay, cell-based qHTS; stimulated with anti-CD3/CD4/CD28 beads; in transgenic mouse T cells | activation, % (series mostly up to about 46 µM) | actives 0.065% (n = 360,000); in the data active = activation above about 50%; inconclusive = mostly about 30% to 49%; also: 0% is about no effect
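Unstimulated transgenic mouse T cells, 750 per well, received compound and, after 60 minutes, anti-CD3/anti-CD4 bead plus anti-CD28 stimulation. EGFP and DsRed were quantified after 18 hours.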
Giardia kill – Giardia lamblia killing | Giardia lamblia trophozoite viability | activity change, % at 7.66 µM, hits read low | actives 0.15% (n = 340,000) | AID 540267; in the data active = activity change below about -80%; inconclusive = between about -30% and that limit;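 also: parasites exposed to compound for two days anaerobically before the ATP read; % is scaled to controls: 0 for no effect and ±100 for the full control effect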
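Each well holds 100 Giardia trophozoites and compound. After two days (48 hrs) at 37 deg C in anaerobic conditions, ATP is quantified by luminescence.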
BRCA1 expr up – activators of BRCA1 expression | MCF7-BRCA1-FFLuc reporter, luminescence, 48 h; response scale: scaled: vehicle 0%, 10 µM genistein 100% | Potency, µM (top dose mostly 46.1 µM), without a hit: at the top dose activation, hits mostly activators | actives 1.1% (n = 380,000) | AID 624202; also: potency is read from the fitted curve at half-maximal effect; nearly all actives have a fitted effect of over 80% in size
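Reporter cells (MCF7, BRCA1 promoter-firefly luciferase) received library compounds across a concentration series for 48 h. End-point luminescence was measured and concentration-effect curves derived after normalization.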
The depositor's hits bear a star; ? = inconclusive; . = no result given; [ ] = dose if it differs, or a comment. Unless noted, calls follow the shape of the dose curve; as a rule, active = well fitted curve in the direction sought with a large enough effect; inconclusive = small, poorly fitted or top-dose-only effect, or another doubt; inactive = no such curve, though single readings can be large; an effect the other way counts as inactive or inconclusive.

SMILES	rTrxR1 inhibitor	IDH1 R132H inh	TrxR1 substrate	IL2 activator	Giardia kill	BRCA1 expr up
CCOCCc1nn2c(=O)cc(COC(=O)Cc3ccccc3)nc2s1	3%[57.1 µM]	0%	-1%[57.1 µM]	.	.	.
C1=Cc2ccccc2/C1=C\c1cccc(/C=C2\C=Cc3ccccc32)c1	20µM*	.	-1%	.	.	12%
CCOC(=O)c1sc(N(Cc2ccccc2)C(=O)CSc2nnc(C3CC3)n2N)nc1C	2%[57.1 µM]	-2%	-5%[57.1 µM]	-1	-17	8.9µM*
COc1ccccc1CNC(=O)c1ccc2c(c1)sc1nc(-c3ccc(F)cc3)cn12	12%	-6%	9%[11.4 µM]	.	.	.
Cc1ccc(NC2CC(=O)N(c3ccc(C)cc3)C2=O)cc1 (stereo not given)	25µM*	2%	-3%	1	1	4%
Cc1ccc2nc(N(Cc3cccnc3)C(=O)COc3ccccc3)sc2c1	10%[57.1 µM]	-28%	-12%[57.1 µM]	.	.	.
CC(C)c1ccc(NCCC(=O)c2ccc(Br)cc2)cc1	56µM*	0%	-7%	-2	-17	18%
O=C1NN(c2ccc(Cl)cc2)C(=O)/C1=C\c1ccc(-c2cccc(C(=O)O)c2)o1	-7%[57.1 µM]	3%	-1%[57.1 µM]	1	13	8.9µM*
Cc1cccc(Nc2ncnc(N)c2[N+](=O)[O-])n1	14%	0%	-2%	-1	-9	55%
CC1(C)CCC(=O)N2CC[C@H]3C[C@H](OC(=O)Nc4ccc5c(c4)OCO5)C[C@@H]1[C@H]32	5%	5%	-4%	-3	31	11µM*
COc1ccc(CCn2c(=S)[nH]c(=O)c3[nH]cnc32)cc1OC	-2%	.	4%	.	-3	11%
COc1ccccc1N1CCN(C(c2ccc(N(C)C)cc2)c2nnnn2CCc2ccccc2)CC1 (stereo not given)	3.2µM*	3%	-5%	-3	4	-37%
Cn1c2ccccc2c(=O)c2cc(C#Cc3ccccn3)ccc21	9%	16%	111%	0	-9	?
COc1ccc(C(C2C(=O)CC(C)(C)CC2=O)C2C(=O)CC(C)(C)CC2=O)cc1CO	8.9µM*	-5%	-4%	-1	-26	2%
O=C(Nc1ccccc1)c1cnc[nH]1	8%	4%	2%	-2	-1	87%
CCCCC(=O)/C=C/n1c(=S)oc2ccccc21	2.2µM*	0%	-5%	-1	-16	-61%
O=[N+]([O-])c1cccnc1NCCNc1ncc(C(F)(F)F)cc1Cl	-14%	5%	0%[57.1 µM]	-1	-16	2.5µM*
O=C1CSC(=S)N1/N=C/c1ccc2c(c1)OCCO2	79µM*	0%	4%	0	-11	62%
CCOc1cccc(C(=O)NC(=S)Nc2cccnc2)c1	-59%	2%	11%[57.1 µM]	0	-18	17%
Cc1cccc(N/N=C2/COC(C)(C)CC2=O)c1	6%	17%	-5%	-2	0	7.9µM*
Cn1c2ccccc2c(=O)c2ccc(C#CC3(N)CCCCC3)cc21	-13%[57.1 µM]	0%	74%[57.1 µM]	0	6	5.6µM*
CCCCOc1ccc(-c2ncc(N)cn2)cc1	19%	7%	18%	0	-11	2.5µM*
Cc1ccc2c(c1)ncc[n+]2CC(=O)c1ccc(F)cc1	-8%	.	0%	.	.	.
OC1=C(O)c2nc3ccccc3nc21	1.3µM*	0%	2%	-2	-4	-27%
Cc1ccc2oc(=O)c(/C=C(\O)c3cccs3)nc2c1	5%[57.1 µM]	2%	-5%[57.1 µM]	-2	-5	?
SMILES	rTrxR1 inhibitor	IDH1 R132H inh	TrxR1 substrate	IL2 activator	Giardia kill	BRCA1 expr up
S=C(NCc1ccco1)Nc1ccc(Br)cc1Cl	2%[57.1 µM]	2%	4%[57.1 µM]	1	-17	10µM*
N/C(=N\OC(=O)c1ccco1)c1cccc(Br)c1	15%	7%	-7%	-1	-2	-32%
Cc1cccc(CNC(=O)CCCn2c(=O)c3cccn3c3ccc(F)cc32)c1	20%[11.4 µM]	19%	6%	.	.	.
CC(C)OCCCNC(=O)c1cc2c(-c3ccc(Cl)cc3)nn(C)c2s1	20%	-10%	29%	.	.	.
CCOc1ccc(Nc2cc(C)c3ccccc3n2)cc1	66%	-9%	13%	-3	2	10µM*
Cc1cc(NC(=O)CSc2nnc(COc3ccccc3)n2Cc2ccco2)no1	20%	5%	11%	0	-6	14%
COc1ccc(C(=O)N=c2nc(-c3ccccc3)n(-c3ccccc3)s2)cc1	10%	.	8%[0.0914 µM]	.	40	0%
CNc1ccc(C(=O)Oc2cc(O/N=[N+](\[O-])N(C)C)c([N+](=O)[O-])cc2[N+](=O)[O-])cc1	25µM*	.	-25%	.	-10	.
COc1ccc(NC(=O)CSc2nnc(-c3ccco3)c(-c3ccco3)n2)cc1OC	?	6%	14%[0.457 µM]	-4	20	-22%
Cc1ncc([N+](=O)[O-])n1CCOC(=O)c1ccccc1	-1%	4%	-4%	1	-100*	-5%
COc1ccc(C(C(=O)Nc2ccc(C(C)C)cc2)N(C)C(=O)Cc2cccs2)cc1 (stereo not given)	31%	0%	6%	.	.	.
NS(=O)(=O)c1ccc(NC(=O)/C=C/c2ccco2)cc1	18µM*	-19%	-14%	1	-17	-25%
COc1ccc(C(=O)/C=C/Nc2cc(C)on2)cc1	14%	7%	10%	0	7	3.2µM*
COc1cccc(CNC(=O)C2CCCCN2S(=O)(=O)c2ccc(F)cc2)c1 (stereo not given)	10%[57.1 µM]	-3%	4%[57.1 µM]	.	.	.
COc1cc(CNc2cccc(F)c2)cc(Br)c1O	13µM*	-2%	-1%[57.1 µM]	-1	-13	-40%
CC(C)c1nnc(NC(=O)c2nc(S(=O)(=O)Cc3ccccc3)ncc2Cl)s1	50µM*	3%	-2%	-8	-20	-41%
CN(C)S(=O)(=O)c1cccc(NC(=O)COC(=O)/C=C/c2ccco2)c1	25µM*	1%	-2%	-1	-6	-21%
O=C(COc1ccc(Cl)cc1Cl)NNC(=S)NCc1ccco1	-17%	22%	-8%	1	-17	63%
CCC1CCCCN1C(=O)Cn1c(=O)oc2cc(S(=O)(=O)N3CCCCC3)ccc21 (stereo not given)	20%	-2%	4%	.	.	9%
CC(=O)c1cnc(Nc2cccc(Cl)c2Cl)s1	27%[57.1 µM]	14%	10%[57.1 µM]	1	4	10µM*
O=C(Cc1ccccc1)c1ccc(N2CCOCC2)cc1	29%[57.1 µM]	1%	12%[57.1 µM]	0	4	11µM*
COC(=O)CSC1=C(C#N)C(=O)NC(c2ccccc2)S1 (stereo not given)	28µM*	21%	-24%	-2	1	11%
CCC(=O)Nc1ccc(-c2ccc(N3CCC(C)CC3)nn2)cc1	5%	-13%	-5%	-2	23	?
